# According to the supplement of paper PMC9694430:
# Counter-ions that a name gives are not always drawn.
# Tests used:
# Assay in all cases: thermal shift delta Tm vs DMSO control; higher = stronger stabilization (binding)
# Settings in all cases: 12.5 µM; protein concentration 2 µM
# [1] = test system: LOC_OS01G01410-cb001
# Outline: (§1)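 Rice kinase domain constructs were expressed in E. coli, purified, and tested by differential scanning fluorimetry with compound added in DMSO. Each well of a 96-well plate held 19.5 μl of 2 μM kinase in 100 mM potassium phosphate pH 7.5, 150 mM NaCl, 10% glycerol and 5 × SYPRO Orange, and fluorescence was read from 25°C to 95°C at 0.05°C/s. The melting temperature shift is the mean of triplicates, taken against protein with DMSO alone after Boltzmann fitting.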
# [2] = test system: LOC_OS01G02750-cb003
# Outline: as §1
# [3] = test system: LOC_OS01G10900-cb004
# Outline: as §1
# [4] = test system: LOC_OS01G13800-cb001
# Outline: as §1
# [5] = test system: LOC_OS01G14860-cb001
# Outline: as §1
# [6] = test system: LOC_OS01G21960-cb002
# Outline: as §1
# [7] = test system: LOC_OS01G39600-cb002
# Outline: as §1
# [8] = test system: LOC_OS01G48390-cb002
# Outline: as §1
# [9] = test system: LOC_OS01G51400-cb002
# Outline: as §1
# [10] = test system: T1, LOC_OS01G52050-cb004
# T1 sequence (whole entry): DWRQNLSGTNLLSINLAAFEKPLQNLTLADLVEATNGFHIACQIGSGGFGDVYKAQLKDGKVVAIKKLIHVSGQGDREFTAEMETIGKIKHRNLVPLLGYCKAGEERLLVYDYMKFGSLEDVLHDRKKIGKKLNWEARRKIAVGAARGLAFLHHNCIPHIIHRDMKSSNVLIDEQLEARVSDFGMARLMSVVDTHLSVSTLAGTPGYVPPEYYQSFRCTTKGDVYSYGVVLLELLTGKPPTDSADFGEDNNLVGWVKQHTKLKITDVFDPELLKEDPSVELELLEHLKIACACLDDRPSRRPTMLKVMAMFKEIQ
# Outline: as §1
Compound,thermal shift delta Tm [1] [°C],thermal shift delta Tm [2] [°C],thermal shift delta Tm [3] [°C],thermal shift delta Tm [4] [°C],thermal shift delta Tm [5] [°C],thermal shift delta Tm [6] [°C],thermal shift delta Tm [7] [°C],thermal shift delta Tm [8] [°C],thermal shift delta Tm [9] [°C],thermal shift delta Tm [10] [°C]
O=S(=O)(c1cccc2c(I)cccc12)N1CCCNCC1,0.23,0.79,0.56,0.43,0.67,0.53,0.27,1.35,0.24,2.58
O=C1NC(=O)/C(=C/c2ccc(-c3ccc(F)cc3O)o2)S1,3.59,5.21,2.81,2.09,4.25,2.37,7.64,3.1,3.89,8.12
Cc1ccc(C(=O)Nc2ccc(Oc3cc4cnn(C)c4cc3-c3cn[nH]c3)c(F)c2)c(=O)n1-c1ccc(F)cc1,0.22,3.21,0.37,1.46,3.24,0.63,0.72,1.1,0.84,2.17
COc1ncc(-c2ccc3nccc(-c4ccnnc4)c3c2)cc1NS(=O)(=O)c1ccc(F)cc1F,1.94,1.21,0.23,0.27,1.9,1.2,3.65,0.45,0.55,1.09
CC(C)c1ccc2oc3nc(N)c(C(=O)O)cc3c(=O)c2c1 [Amlexanox],0.99,0.05,0.62,-0.62,0.4,-0.2,2.5,-0.03,0.2,1.26
NC(=O)c1cnc2[nH]ccc2c1N[C@@H]1[C@@H]2CC3C[C@H]1C[C@@](O)(C3)C2,3.91,3.77,1,0.16,5.61,2.38,5.22,4.09,0.18,4.66
CCc1nc(-c2cccc(C)c2)c(-c2ccnc(NC(=O)c3ccccc3)c2)s1,0.24,0.26,0.38,-0.71,0.27,-0.03,0.93,0.28,0.2,0.24
CNc1nc(Nc2cn(C(C)(C)C#N)nc2C)ncc1C(F)(F)F,0.23,1.65,0.23,0.93,0.11,1.18,-0.3,0.76,0.31,0.37
COc1ccc(-c2cc3c(C)nc(N)nc3n([C@H]3CC[C@H](OCCO)CC3)c2=O)cn1,0.74,0.7,0.3,0.31,0.17,0.57,0.34,0.57,0.45,0.16
C=C(C)[C@@H]1CC[C@]2(C)CC[C@]3(C)[C@H](CC[C@@H]4[C@@]5(C)CC[C@H](O)C(C)(C)[C@@H]5CC[C@]43C)[C@@H]12 [Lupeol],0.2,0.62,0.32,0.74,0.11,0.67,0.07,-0.09,-0.11,0.44
CC(C)Nc1cc(-c2c[nH]c(C(=O)N[C@H](CO)c3cccc(Cl)c3)c2)c(Cl)cn1,6.3,1.26,0.37,0.75,5.82,1.37,1.63,1.24,0.12,2.18
Cn1cc(C2=C(c3ccc(Cl)cc3Cl)C(=O)NC2=O)c2ccccc21,4.05,13.7,6.42,1.69,6.48,4.64,18.2,2.99,13.9,14.6
Cc1ccc(F)c(NC(=O)Nc2ccc(-c3cccc4[nH]nc(N)c34)cc2)c1 [Linifanib (ABT-869)],3,3.87,1.34,0.36,2.29,1.08,2.02,4.44,0.54,6.66
Cc1ccc(NC(=O)c2ccc(CN3CCN(C)CC3)cc2)cc1Nc1nccc(-c2cccnc2)n1 [Imatinib Mesylate (STI571)],1.08,0.88,1.18,0.6,0.15,0.23,0.07,0.86,0.08,0.02
C=CC(=O)Nc1cc(Nc2nccc(-c3cn(C)c4ccccc34)n2)c(OC)cc1N(C)CCN(C)C [Osimertinib (AZD9291)],0.41,0.94,0.45,-0.53,0.01,0.34,0.02,-0.33,0.43,0.11
Cc1cc(F)c(Nc2ncnc3cc(OCc4ccccc4)ccc23)cc1O,0.8,2.62,0.6,0.61,0.45,1.56,1.09,1.2,0.81,0.77
COc1cc(OC)cc(-c2cc3cnc(N)nc3nc2NC(=O)NC(C)(C)C)c1,0.51,1.48,0.1,0.07,0.48,0.33,-0.76,0.85,0.05,1.75
CC(C)(C#N)c1ccc(N2C(=O)OCc3cnc4ccc(-c5cnc6ccccc6c5)cc4c32)cc1,0.56,1.19,0.21,0.42,0.26,0.66,0.12,0.59,0.65,0.6
